Inconclusive results are not listed. Activity calls are given as the source filed them. The call rests on the fitted dose curve; in most records, active means well fitted cell-killing curve with a large enough effect; inconclusive means small, poorly fitted or top-dose-only effect, or effect the other way; inactive means no such curve, though single readings can be large or run the other way. Starred links: 1 amine or outer side, 2 acyl side, 3 side chain; linkers in the order of their positions; H or OH if unused. Positions of bridges follow the written chain, without caps; N, C: chain ends. Non-standard residues stand in square brackets, D forms with d. Residues, ends and D or L forms follow the SMILES beside them. Chains are numbered I, II in the order given. *: point of attachment. Actinocin(9to1) = Cc1c2oc3c(C)ccc(C(=O)[*:1])c3nc-2c(C(=O)[*:2])c(N)c1=O; NMeV = CN[CH](C(=O)O)C(C)C; Nva = CCC[C@H](N)C(=O)O; Cbz = O=C(OCc1ccccc1)*; Sar = CNCC(=O)O
experiment: Quantitative High-Throughput drug screen in 47 multiple myeloma cell lines against the NCATS MIPE library collection: KMS34_JCRB cell viability assay (AID 1918985); details: KMS34 myeloma viability, CellTiter-Glo ATP luminescence, 48 h; series mostly up to 45.8 µM; further: nearly all actives have a fitted effect of over 40% in size
From the text: PI: Beverly A. Mock Ph.D.
Laboratory of Cancer Biology and Genetics,
Center for Cancer Research, National Cancer Institute,
National Institute of Health, Bethesda, Maryland
Drug resistance and disease progression are common in multiple myeloma (MM) patients, underscoring the need for new therapeutic combinations. […] We hypothesized that effective combinations would reduce MYC expression and enhance p16 activity. […] These preclinical data identify potentially useful drug combinations for evaluation in drug-resistant MM and reveal potential mechanisms of combined drug sensitivity.
Described herein is the primary MIPE qHTS used to cherrypick compounds. Validated compounds were then further tested for potential synergistic activiy.
[1] Peat TJ, Gaikwad SM, Dubois W, Gyabaah-Kessie N, Zhang S, Gorjifard S, Phyo Z, Andres M, Hughitt VK, Simpson RM, Miller MA, Girvin AT, Taylor A, Williams D, D'Antonio N, Zhang Y, Rajagopalan A, Flietner E, Wilson K, Zhang X, Shinn P, Klumpp-Thomas C, McKnight C, Itkin Z, Chen L, Kazandijian D, Zhang J, Michalowski AM, Simmons JK, Keats J, Thomas CJ, Mock BA. Drug combinations identified by high-throughput screening promote cell cycle transition and upregulate Smad pathways in myeloma. Cancer Lett. 2023 Aug 1;568:216284. doi: 10.1016/j.canlet.2023.216284. Epub 2023 Jun 24. PMID: 37356470; PMCID: PMC10408729.
SEQUENCE No. (e.g., 1, 2, 3, etc.); […] (e.g., Cells, Incubation, Reagent, etc.); VALUE and DESCRIPTION.
1; Cells; 5 uL; white, solid bottom 1536-well Greiner assay plate.
2; Compounds; 23 nL; Kalypsis pin tool (Wako USA) equipped with a 1536-well pin head to transfer to the assay plates.
3; Incubation; 48 hours; 37C incubation.
4; Reagent;5uL; CellTiter Glo (Promega).
5; Detector; 425V; Luminescence; Viewlux PerkinElmer.
NOTES (numbers refer to Sequence numbers above)
1. The cell-based screening methods employed in this study were like those previously published. Briefly, the corresponding myeloma cell lines were screened in 1,536-well plates with 500 cells, 5-uL per well for inhibition of cell viability (assessed by measuring ATP levels with CellTiterGlo).
2. NCATS MIPE 4.0 library of approved and investigational drugs were added using the Kalypsis pin tool. Wells treated with DMSO only for 100% viability and media only for 0% viability were used as controls.
3. The assay plates were covered and incubated for 48 hours in a 37C, 5% CO2 incubator with controlled humidity.
4. After 48 hours, CellTilter-GloTM luminescent substrate mix (Promega) reagent was added to the assay plate and plates we incubated for 5 min at room temperature.
5. Signal was measured as median relative luminescence units on a ViewLux (PerkinElmer) multiplate reader.
[1] Heske CM, Davis MI, Baumgart JT, Wilson K, Gormally MV, Chen L, Zhang X, Ceribelli M, Duveau DY, Guha R, Ferrer M, Arnaldez FI, Ji J, Tran HL, Zhang Y, Mendoza A, Helman LJ, Thomas CJ. Matrix Screen Identifies Synergistic Combination of PARP Inhibitors and Nicotinamide Phosphoribosyltransferase (NAMPT) Inhibitors in Ewing Sarcoma. Clin Cancer Res. 2017 Dec 1;23(23):7301-7311. doi: 10.1158/1078-0432.CCR-17-1121. Epub 2017 Sep 12. PMID: 28899971; PMCID: PMC6636827.
Potency means the concentration at half of the fitted maximal effect.

Row | Compound | Potency | viability, percent of control
1 | CC(C)[C@H](CO)Nc1nc(Nc2cccc(Cl)c2)c2ncn(C(C)C)c2n1 | 18.7 µM (active) | –
2 | COc1cc(C=CC(=O)CC(=O)C=Cc2ccc(O)c(OC)c2)ccc1O | 6.79 µM (active) | –
3 | CCc1cnn2c(NCc3ccc[n+]([O-])c3)cc(N3CCCC[C@@H]3CCO)nc12 | 0.0148 µM (active) | –
4 | CC(C)OC(=O)[C@H](C)N[P@](=O)(OC[C@H]1O[C@@H](n2ccc(=O)[nH]c2=O)[C@](C)(F)[C@H]1O)Oc1ccccc1 | inactive | –
5 | CN1CCCN(C(=O)c2cccc(-c3ccc(C=C4C(=O)Nc5ccc(Cl)cc54)o3)c2)CC1 | 16.6 µM (active) | –
6 | C=CC[C@@H]1C=C(C)C[C@H](C)C[C@H](OC)[C@H]2O[C@@](O)(C(=O)C(=O)N3CCCC[C@H]3C(=O)O[C@H](C(C)=C[C@@H]3CC[C@H](O)[C@H](OC)C3)[C@@H](C)[C@@H](O)CC1=O)[C@@H](C)C[C@@H]2OC | 1.48 µM (active) | –
7 | CN(C)c1ccc(C(=O)NCCCCCCC(=O)NO)cc1 | 0.662 µM (active) | –
8 | CC(C)(C)[C@H](NC(=O)c1ccc(N)c(Cl)c1)C(=O)N1CCC[C@@H]1C(=O)N[C@H](C#N)CC(=O)O | – | 103% [at 3.51 µM] (inactive)
9 | CC(C)N(CC[C@H](c1ccccc1)c1cc(CO)ccc1O)C(C)C | inactive | –
10 | CC(=O)N1CCN(c2ccc(OCc3nn(C)c(C)c3-c3cccc4c(CCCOc5cccc6ccccc56)c(C(=O)O)n(Cc5cccnc5)c34)cc2)CC1 | 18.7 µM (active) | –
11 | C[N+](C)([O-])CCNc1ccc(NCC[N+](C)(C)[O-])c2c1C(=O)c1c(O)ccc(O)c1C2=O | inactive | –
12 | CC(=O)N[C@@H]1[C@H](O[C@@H]2c3ccc(c(Cl)c3)Oc3cc4cc(c3O[C@H]3O[C@H](CO)[C@@H](O)[C@H](O)[C@H]3NC(=O)CCCCCCCC(C)C)Oc3ccc(cc3Cl)C[C@H]3NC(=O)[C@H](N)c5ccc(O)c(c5)Oc5cc(O)cc(c5)[C@H](NC3=O)C(=O)N[C@H]4C(=O)N[C@H]3C(=O)N[C@@H]2C(=O)N[C@@H](C(=O)O)c2cc(O)cc(O[C@H]4O[C@H](CO)[C@@H](O)[C@H](O)[C@H]4O)c2-c2cc3ccc2O)O[C@H](CO)[C@@H](O)[C@@H]1O | inactive | –
13 | Cc1c2oc3c(C)ccc(C(=O)NC4C(=O)NC(C(C)C)C(=O)N5CCCC5C(=O)N(C)CC(=O)N(C)C(C(C)C)C(=O)OC4C)c3nc-2c(C(=O)NC2C(=O)NC(C(C)C)C(=O)N3CCCC3C(=O)N(C)CC(=O)N(C)C(C(C)C)C(=O)OC2C)c(N)c1=O (stereo not given) (I: TVP[Sar][NMeV] / II: TVP[Sar][NMeV]; ester I:1-I:C, II:1-II:C; linker I:N-II:N via Actinocin(9to1); configuration not given here) | inactive | –
14 | COc1cc(CCc2cc(NC(=O)c3ccc(N4C[C@@H](C)N[C@@H](C)C4)cc3)n[nH]2)cc(OC)c1 | 16.6 µM (active) | –
15 | CCCNC(=O)[C@H]1O[C@H]1C(=O)N[C@H](C(=O)N1CCC[C@@H]1C(=O)OC)C(C)CC (stereo not given in full) | 4.18 µM (active) | –
16 | COc1ccc(C[C@@H](C)[C@@H](C)Cc2ccc(OC)c(OC)c2)cc1OC | 0.132 µM (active) | –
17 | O=c1ccn([C@@H]2O[C@H](CO)[C@H](O)[C@@H]2F)c(=O)[nH]1 | inactive | –
18 | CC(C)(O)[C@H]1CC[C@@](C)([C@H]2[C@@H](O)C[C@@]3(C)[C@@H]4C[C@H](O[C@@H]5O[C@H](CO)[C@@H](O)[C@H](O)[C@@H]5O)[C@H]5C(C)(C)[C@@H](O[C@@H]6OC[C@@H](O)[C@H](O)[C@@H]6O)CC[C@@]56C[C@@]46CC[C@]23C)O1 | inactive | –
19 | CC(=O)O[C@H]1C[C@@H]2CC[C@H]3[C@H]4C[C@H]([N+]5(C)CCCCC5)[C@@H](OC(C)=O)[C@@]4(C)CC[C@@H]3[C@@]2(C)C[C@H]1[N+]1(C)CCCCC1 | inactive | –
20 | COC1=C(OC)C(=O)C(CC=C(C)CCC=C(C)CCC=C(C)CCC=C(C)CCC=C(C)CCC=C(C)CCC=C(C)CCC=C(C)CCC=C(C)CCC=C(C)C)=C(C)C1=O | inactive | –

Row | Compound | Potency | viability, percent of control
21 | C=CC(=O)Nc1cccc(Nc2nc(NC3CCC(N(C)C)CC3)nc3c2ncn3C(C)C)c1 (stereo not given) | 1.05 µM (active) | –
22 | CCC[C@@H](C=O)NC(=O)[C@H](CC(C)C)NC(=O)[C@H](CC(C)C)NC(=O)OCc1ccccc1 (Cbz-Leu-Leu-[Nva]-aldehyde) | 0.743 µM (active) | –
23 | Cn1cc(C2=C(c3c4n(c5ccccc35)CCC(CN)C4)C(=O)NC2=O)c2ccccc21 (stereo not given) | 11.8 µM (active) | –
24 | COC(=O)[C@@H]1CC2=CC(=O)CC[C@]2(C)[C@@]23O[C@@H]2C[C@@]2(C)[C@H](CC[C@@]24CCC(=O)O4)[C@@H]13 | inactive | –
25 | CO[C@@H]1[C@@H](O)[C@H](O)[C@@H](n2c3c(Cl)cccc3c3c4c(c5c6cccc(Cl)c6[nH]c5c32)C(=O)NC4=O)O[C@@H]1CO | 1.32 µM (active) | –
26 | c1cc(CN2CCCNCCNCCCNCC2)ccc1CN1CCCNCCNCCCNCC1 | inactive | –
27 | CCCNS(=O)(=O)Nc1ncnc(OCCOc2ncc(Br)cn2)c1-c1ccc(Br)cc1 | inactive | –
28 | CCS(=O)(=O)Nc1ccc2[nH]c(O)c(C(=Nc3ccc(CN4CCCCC4)cc3)c3ccccc3)c2c1 | 0.935 µM (active) | –
29 | CCn1c(=O)c2c(nc(C=Cc3ccc(OC)c(OC)c3)n2C)n(CC)c1=O | inactive | –
30 | CC(Oc1ccc(O)cc1)(P(=O)(O)O)P(=O)(O)O | inactive | –
31 | Cn1cc(-c2cnn3c(N)c(Br)c([C@H]4CCCNC4)nc23)cn1 | 0.935 µM (active) | –
32 | Oc1cc(-c2nc(-c3ccccc3)[nH]c2-c2ccncc2)ccc1Cl | 16.6 µM (active) | –
33 | CC(=O)SCC(Cc1ccccc1)C(=O)NCC(=O)OCc1ccccc1 (stereo not given) | 2.35 µM (active) | –
34 | C[C@H](CCC(=O)O)[C@H]1CCC2C3C[C@H](O)[C@@H]4C[C@H](O)CC[C@]4(C)C3CC[C@@]21C (stereo not given in full) | inactive | –
35 | O=C1NC(=O)[C@@H](c2cn3c4c(cccc24)CCC3)[C@H]1c1c[nH]c2ccccc12 | 0.418 µM (active) | –
36 | C[C@H](O)[C@@H]1C(=O)N2C(C(=O)O)=C(S[C@@H]3CN[C@H](CNS(N)(=O)=O)C3)[C@@H](C)[C@@H]12 | inactive | –
37 | CC(=O)NCC(=O)N1[C@H]2CC[C@H]1c1cc(Nc3ncc(C(F)(F)F)c(NC4CCC4)n3)ccc12 | 0.833 µM (active) | –
38 | NC(=O)c1ncn([C@@H]2O[C@H](CO)[C@@H](O)[C@@H]2O)c1N | inactive | –
39 | O=c1c(O)c(-c2ccc(O)c(O)c2)oc2cc(O)ccc12 | 18.7 µM (active) | –
40 | CC(C=CC1=C(C)CCCC1(C)C)=CC=CC(C)=CC(=O)Nc1ccc(O)cc1 | 17.1 µM (active) | –

— PubChem BioAssay (NCATS)
